# According to PubChem BioAssay AID504692 (The Scripps Research Institute Molecular Screening Center, 2011):
# The whole screen tested about 340,000 compounds, of which about 2,000 (0.59%) were called active. For the sample, actives were picked, then their nearest neighbours and some compounds at random. A number with no mark means an inactive call. Cut-off read from the data, not from the text of the source: active = activation mostly above about 9.5% (no sharp cut-off); inactive = mostly below about 7.6%.
# Target: 5-hydroxytryptamine receptor 5A (Homo sapiens) (UniProt P47898)
# Assay: activation of human 5-HT5A receptor – cell-based, luminescence, full-deck HTS, counter-screen for OPRM1-OPRD1 heterodimer agonist project, primary screen (AID 504692);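 note: 0% = cells with vehicle only and 100% = reference agonist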
# Conditions: HTR5A agonist assay, at 9.3 µM, stronger effect = higher value
# Sequence of 5-hydroxytryptamine receptor 5A (Homo sapiens) (P47898 whole entry, looked up): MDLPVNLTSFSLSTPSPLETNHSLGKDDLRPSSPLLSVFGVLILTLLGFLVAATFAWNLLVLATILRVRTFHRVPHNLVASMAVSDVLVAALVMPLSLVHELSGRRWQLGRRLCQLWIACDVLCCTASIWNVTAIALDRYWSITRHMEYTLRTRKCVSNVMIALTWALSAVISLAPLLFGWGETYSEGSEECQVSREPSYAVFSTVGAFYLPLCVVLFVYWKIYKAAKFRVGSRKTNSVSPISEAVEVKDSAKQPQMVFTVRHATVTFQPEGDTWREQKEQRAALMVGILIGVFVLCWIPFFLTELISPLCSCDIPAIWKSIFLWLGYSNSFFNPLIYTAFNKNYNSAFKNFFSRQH
row,SMILES,activation
1,O=C(CC(Cc1ccccc1)C(=O)O)NCCc1ccc2c(c1)OCO2 (stereo unspecified),0.52%
2,O=C(c1ccc(OC2CCN(C(=O)c3cccnc3)CC2)cc1)N1CCCCCC1,2.41%
3,CCc1cc2c(N3CCN(c4nnc(CC)s4)CC3)ncnc2s1,10.4% (active)
4,CSCCC(NS(=O)(=O)/C=C/c1ccccc1)C(=O)N1CCC(C)CC1 (stereo unspecified),-0.99%
5,Cc1ccc(C(=O)NC2CCN(C(=O)Nc3ccc(F)cc3)CC2)cc1,4.38%
6,CCCN(CCc1ccccc1)C1CCc2c(O)cccc2C1 (stereo unspecified),24.5% (active)
7,Cc1csc2nc(COC(=O)c3cccc(N(C)C)c3)cc(=O)n12,-1.39%
8,Cc1ccc(C(=O)N/C(=C/c2ccco2)C(=O)NCCc2c[nH]c3ccccc23)cc1C,20.3% (active)
9,Cc1cccc(N2CCN(C(C)C(=O)N3CCc4ccccc43)CC2)c1C (stereo unspecified),7.68%
10,CCCOc1ccc(C(=O)C(CCC(CNCC)C(=O)c2ccc(OCCC)cc2)CNCC)cc1 (stereo unspecified),19.9% (active)
11,Cc1cccc(/C=N/NC(=O)CNc2cccc3ccccc23)n1,2.33%
12,COc1ccc(/C=C2/CCCc3ccccc3C2=O)cc1,-2.8%
13,O=C(N/N=C\c1ccc(Br)cc1)c1ccc(Cn2cccn2)o1,0.84%
14,C/C(=N\NC(=O)CNc1cccc2ccccc12)c1ccc(Br)s1,46.5% (active)
15,Cc1ccc2nc(N(CCN(C)C)C(=O)C3=COCCO3)sc2c1,-2.68%
16,COc1cccc(OCc2nnc3n2N=C(c2ccccc2)C(CC(=O)O)S3)c1 (stereo unspecified),1.48%
17,COc1ccc(S(=O)(=O)N2CCOC2CNC(=O)C(=O)NCc2ccncc2)cc1OC (stereo unspecified),1.9%
18,O=C(COC(=O)CSc1nnc(-c2ccc(Cl)cc2)o1)Nc1cc(Cl)cc(Cl)c1,0.33%
19,CCOC(=O)N1CCC(Nc2c(NCCCN3CCN(c4ccc(OC)cc4)CC3)c(=O)c2=O)CC1,-0.13%
20,O=C(C1CCC(=O)N(C2CC2)C1)N1CCN(c2ccc(Cl)cc2)CC1 (stereo unspecified),0.66%
21,Cc1nn(CC(=O)NCc2ccccn2)c(C)c1[N+](=O)[O-],-1.81%
22,CN(Cc1cnccn1)C(=O)c1cc(COc2cccc(C(F)(F)F)c2)on1,0.68%
23,O=C(CCc1c[nH]c2ccccc12)NCCOc1ccccc1,0.78%
24,CC1(C)Cc2cccc(OCC(N)=O)c2O1,-7.5%
25,O=C(c1cccnc1)N(Cc1ccccc1)C(=O)c1cccnc1,5.83%
26,O=C(Nc1ccncc1)c1cc(-c2ccccn2)nc2ccc(Br)cc12,-4.88%
